# From paper PMC11062922 (Nature Chemical Biology, 2023)
# Where two headings read alike, the source gives them in different places.
# Columns and labels:
# Parameters in all cases: species or system human, MV4-11 + K-562 + COLO205 + SK-N-BE2 + OVCAR-8
# CDC42 = settings: read-out: apparent Kd, n = 1
# MAP4K3 = settings: read-out: apparent Kd; compound concentrations: 100 nM and 1000 nM (sheet 'Samples'), CATDS: 5.6013670337788E-2; n = 1
# MAP3K4 = settings: read-out: apparent Kd; compound concentrations: 100 nM and 1000 nM (sheet 'Samples'), CATDS: 3.4818891633212903E-2; n = 1
# MET = settings: read-out: apparent Kd, compound concentrations: 100 nM and 1000 nM (sheet 'Samples'), n = 1
# STK11 = settings: read-out: apparent Kd; compound concentrations:100 nM and 1000 nM (sheet 'Samples'); n = 1
# CDC7 = settings: read-out: apparent Kd, n = 1
# PRKCA = settings: read-out: apparent Kd; compound concentrations:100 nM and 1000 nM (sheet 'Samples'); n = 1
# FGFR1 = settings: read-out: apparent Kd; compound concentrations: 100 nM and 1000 nM (sheet 'Samples'), CATDS: 1.6795329465602301E-2; n = 1
# NUAK2 = settings: read-out: apparent Kd; compound concentrations: 100 nM and 1000 nM (sheet 'Samples'), CATDS: 9.7596009365087198E-3; n = 1
# SPR = settings: read-out: apparent Kd, compound concentrations: 100 nM and 1000 nM (sheet 'Samples'), n = 1
# TAOK3 = settings: read-out: apparent Kd; compound concentrations: 100 nM and 1000 nM (sheet 'Samples'), CATDS: 3.3504953987682898E-2; n = 1
# PRKCQ = settings: read-out: apparent Kd; compound concentrations: 100 nM and 1000 nM (sheet 'Samples'), CATDS: 0.114661548989235; n = 1
# AIFM1 = settings: read-out: apparent Kd, n = 1
# AKT3 = settings: read-out: apparent Kd; compound concentrations:100 nM and 1000 nM (sheet 'Samples'); n = 1
# MAPK1 = settings: read-out: apparent Kd, n = 1
# PIM1 = settings: read-out: apparent Kd; compound concentrations: 100 nM and 1000 nM (sheet 'Samples'), CATDS: 4.9008652633002601E-2; n = 1
# MST1R = settings: read-out: apparent Kd; compound concentrations:100 nM and 1000 nM (sheet 'Samples'); n = 1
# [1] = compound concentrations:100 nM and 1000 nM (sheet 'Samples')
compound,measurement,setting,value
COc1cc2ncn(-c3cc(OCc4cccs4)c(C(N)=O)s3)c2cc1OC [GSK312948A],potency estimated from few doses,CDC42; [1],1550 nM
Nc1ncc(-c2cn[nH]c2)c2scc(-c3ccc4c(c3)CCN4C(=O)Cc3ccccc3)c12 [GSK2593067A],potency estimated from few doses,MAP4K3,2210 nM
Cc1ccc(O)cc1Nc1ccnc2ccc(C(C)(C)C)cc12 [GW856805X],potency estimated from few doses,"CDC42; compound concentrations: 100 nM and 1000 nM (sheet 'Samples'), CATDS: 2.73171121323963E-2",1430 nM
CN1CCN(Cc2ccc(NC(=O)Nc3ccc(N(C)c4ccnc(Nc5ccc(CS(C)(=O)=O)cc5)n4)cc3)cc2)CC1.Cl [GW827654A],potency estimated from few doses,MAP3K4,1770 nM
same,potency estimated from few doses,MET; CATDS: 3.7030406739302302E-2,1380 nM
COc1cccc(-c2c[nH]c3c(N/N=C/c4ccncc4)ncnc23)c1 [GW814408X],potency estimated from few doses,STK11,1900 nM
N#Cc1cccc(Nc2nccc(-c3cnn4ncccc34)n2)c1 [GW778894X],potency estimated from few doses,CDC7; [1],1240 nM
same,potency estimated from few doses,PRKCA,1180 nM
CNC(=O)c1ccccc1Nc1nc(Nc2cccc(CS(C)(=O)=O)c2)ncc1C.O=CO [GSK1520489A],potency estimated from few doses,FGFR1,213 nM
same,potency estimated from few doses,MET; CATDS: 7.7828561887260297E-2,12.2 nM
same,potency estimated from few doses,NUAK2,1500 nM
same,potency estimated from few doses,SPR; CATDS: 1.1311991214782401E-2,749 nM
CN1CCc2ccc(Nc3nccc(-c4c(-c5cccc(NC(=O)c6c(F)cccc6F)c5)nc5ccccn45)n3)cc2C1.Cl [GSK1010829B],potency estimated from few doses,TAOK3,1490 nM
Nc1nc(N)c2nc(-c3ccccc3)[nH]c2n1 [SKF-12778],potency estimated from few doses,STK11,1740 nM
COc1ccc(C2=C(c3cn(C)c4ccccc34)C(=O)NC2=O)cc1OC [RO3206363-000],potency estimated from few doses,PRKCQ,82.8 nM
COc1cccc(C2=C(c3cn(C)c4c(C)cccc34)C(=O)NC2=O)c1 [RO3301012-000],potency estimated from few doses,"CDC7; compound concentrations: 100 nM and 1000 nM (sheet 'Samples'), CATDS: 0.10055770090402801",1800 nM
Cl.Fc1cccc(COc2ccc(Nc3ncnc4cc(-c5ccc[nH]5)sc34)cc2Cl)c1 [GW693881A],potency estimated from few doses,"AIFM1; compound concentrations: 100 nM and 1000 nM (sheet 'Samples'), CATDS: 0.160865216132973",1350 nM
Cn1cc(C2=C(c3cn(CCCCCO)c4ccccc34)C(=O)NC2=O)c2ccccc21 [RO0318053-000],potency estimated from few doses,"CDC7; compound concentrations: 100 nM and 1000 nM (sheet 'Samples'), CATDS: 8.0152233997933905E-2",1890 nM
Nc1c(C(=O)c2ccccc2)cnn1-c1ccc(F)cc1 [RO1151246-000],potency estimated from few doses,AKT3,1420 nM
Cc1[nH]nc2c1N=C(c1ccccc1Cl)c1cc([N+](=O)[O-])ccc1N2 [RO0274406-000],potency estimated from few doses,"MAPK1; compound concentrations: 100 nM and 1000 nM (sheet 'Samples'), CATDS: 7.1630348262951699E-2",1230 nM
COc1cc(N2CCN(C(C)C)CC2)ccc1Nc1nc(Nc2cccc(F)c2C(=O)O)c2cc[nH]c2n1 [GSK1819799A],potency estimated from few doses,PIM1,1330 nM
same,potency estimated from few doses,SPR; CATDS: 4.2652137830011101E-2,2000 nM
Cc1ccc(C(=O)NC2CC2)cc1-c1ccc2[nH]ncc2c1 [GW820759X],potency estimated from few doses,"AIFM1; compound concentrations: 100 nM and 1000 nM (sheet 'Samples'), CATDS: 0.35268476986263803",1040 nM
Cl.Oc1ccc2ncnc(Nc3ccc(OCc4ccccc4)cc3)c2c1 [GI262866A],potency estimated from few doses,MAPK1; [1],617 nM
CCCCCNC(=O)[C@@H]1CCCN2C(=O)CC[C@H](NC(=O)[C@H](Cc3ccc(OP(=O)(O)O)cc3)NC(C)=O)C(=O)N12 [RO0324694-000],potency estimated from few doses,AIFM1; [1],1670 nM
Fc1cccc(COc2ccc(Nc3ncncc3C#Cc3ccccc3)cc2Cl)c1 [GW651576X],potency estimated from few doses,"CDC42; compound concentrations: 100 nM and 1000 nM (sheet 'Samples'), CATDS: 5.6163427913581303E-2",1410 nM
COc1cc(F)c(F)c(F)c1C(=O)c1cnc(NC2CCN(S(C)(=O)=O)CC2)nc1N [RO4600703-000],potency estimated from few doses,AIFM1; [1],939 nM
same,potency estimated from few doses,MAPK1; [1],1580 nM
CC(=O)Nc1ccc2c(C3=C(c4cn(C)c5ccccc45)C(=O)NC3=O)cn(C)c2c1 [RO0317596-000],potency estimated from few doses,"MAPK1; compound concentrations: 100 nM and 1000 nM (sheet 'Samples'), CATDS: 0.12847476759448101",1100 nM
Fc1ccc(-c2ncn(C3CCNCC3)c2-c2ccnc(Oc3ccc4c(c3)OCO4)n2)cc1 [SB-250715],potency estimated from few doses,AKT3,2290 nM
NC(=O)c1cccnc1COc1cc(-c2ccc(N3CCOCC3)nc2)cc2ncccc12 [BI01125081],potency estimated from few doses,MST1R,1120 nM
Cn1cc(C2=C(c3cccc([N+](=O)[O-])c3)C(=O)NC2=O)c2ccccc21 [RO0317474-000],potency estimated from few doses,"CDC7; compound concentrations: 100 nM and 1000 nM (sheet 'Samples'), CATDS: 0.13743963750211899",1670 nM
